Laboratory results published in the supplement of paper PMC7156485.
Counter-ions that a name gives are not always drawn. ± gives the standard deviation of the averaged measurements.
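Also: TDF denotes transformed human dermal fibroblasts of mesenchymal origin.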

These molecules were tested on TDF (assay: cell number relative to DMSO (% of DMSO); higher = more cells (less growth inhibition / toxicity)). Conditions: concentration: 10 µM; 24 h.
Method in brief: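 Compounds were applied at 10 µM for 24 h at 37 °C, in triplicate, to HCC1569 and TDF cells. The cells were then fixed and stained for H1.0, and nuclei were counterstained with DAPI. Nuclear H1.0 intensity or cell number is reported relative to the plate control as a percent, taking the median of replicates. Smoothing for positional effects was applied to HCC1569 values only.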
NCC(CP(=O)(O)O)c1ccc(Cl)cc1 (centres undefined) [Phaclofen] gave a cell number of 100. For Br.C=CCN1CCc2cccc3c2C1Cc1ccc(O)c(O)c1-3 (stereo not drawn) [R(-)-N-Allylnorapomorphine hydrobromide], the cell number was 85.6. For NC(=O)CN1CCCC1=O [Piracetam], the cell number was 99.2. Molecule CC(=O)C1CCC2C3CCC4CC(O)CCC4(C)C3C(=O)CC12C (stereo not drawn) [5alpha-Pregnan-3alpha-ol-11,20-dione] has a cell number of 108. Work on CN1C2CCC1CC(O)C2 (centres undefined) [Tropine] yielded a cell number of 104. In the case of C=CCN1CC(C)N(C(c2ccc(C(=O)N(CC)CC)cc2)c2cccc(OC)c2)CC1C (centres undefined), the cell number is reported as 102. Work on N#CC(C#N)=Cc1ccc(O)c(O)c1 [Tyrphostin 23] yielded a cell number of 93.1. Molecule O=C1C=CC(=O)C=C1 [p-Benzoquinone] has a cell number of 99.8. CCCN(CCC)C1CCc2ccc(O)cc2C1 (racemic) was tested, and the cell number was 111. With C[N+]1(C)C2CCC1CC(OC(=O)C(CO)c1ccccc1)C2.[Br-] (centres undefined) [Atropine methyl bromide] the cell number was 105. Cl.O=c1[nH]oc2c1CCNC2 [THIP hydrochloride] gave a cell number of 112. CC(N)C(O)c1ccc(O)c(O)c1 (single isomer, unassigned; (-)) [(-)-alpha-Methylnorepinephrine] was tested, and the cell number was 98.5. NC(Cn1oc(=O)[nH]c1=O)C(=O)O (single isomer, unassigned; (+)) [(+)-Quisqualic acid] gave a cell number of 94.1. In the case of Cl.NCCc1c[nH]c2ccccc12 [Tryptamine hydrochloride], the cell number is reported as 98.5. For CCC1(c2ccc(N)cc2)CCC(=O)NC1=O (racemic) [DL-Aminoglutethimide], the cell number was 102. CC(C)Oc1cccnc1N(C)C1CCN(Cc2ccc(I)cc2)CC1 [RBI-257 maleate] gave a cell number of 98.1. In the case of COc1ccccc1N1CCNCC1.Cl [1-(2-Methoxyphenyl)piperazine hydrochloride], the cell number is reported as 113. Work on CC(=O)OCC1=C(C(=O)[O-])N2C(=O)C(NC(=O)CCCC(N)C(=O)[O-])C2SC1.[Zn+2] (centres undefined) [Cephalosporin C zinc salt] yielded a cell number of 101. In the case of O=C1C=C2C=CC3CC2(O1)C1CCCCN31 (centres undefined) [Securinine], the cell number is reported as 76.4. Molecule CC12C(=O)OC(=O)C1(C)C1CCC2O1 (centres undefined) [Cantharidin] has a cell number of 10.9 ± 0.21. N#CC(C#N)=Cc1cc(O)c(O)c(O)c1 [Tyrphostin 25] was tested, and the cell number was 89.8. Work on NC(=NCCCC(N)C(=O)O)N[N+](=O)[O-] [NG-Nitro-L-arginine] yielded a cell number of 96.7. Cc1ccc2c(c1)C1(CCN(CCc3nc(-c4ccccc4)oc3C)CC1)OC(=O)N2 gave a cell number of 91.1. For CCc1c(C(=O)OC)ncc2[nH]c3cc(OC)c(OC)cc3c12 [Methyl 6,7-dimethoxy-4-ethyl-beta-carboline-3-carboxylate], the cell number was 99.5. Work on Br.CC1NCCc2cc(O)c(O)cc21 (centres undefined) yielded a cell number of 93.9. For CC(C)(C)c1cc(C=C(C#N)C#N)cc(Br)c1O, the cell number was 99.1. Molecule CCN1CC2(C)CCC(OC)C34C2C(OC(C)=O)C2(OCOC25CC(OC)C2CC3(O)C5C2OC)C14 (centres undefined) [Deltaline] has a cell number of 104. With C=C(C)C1Cc2c(ccc3c2OC2COc4cc(OC)c(OC)cc4C2C3=O)O1 (centres undefined) [Rotenone] the cell number was 16.2 ± 0.54. N[C@@](CF)(Cc1cnc[nH]1)C(=O)O [MK-453 hydrochloride] gave a cell number of 103. CCC(C(N)=O)N1CCCC1=O (centres undefined) [Levetiracetam] showed a cell number of 105. For CCCN(CCC)C1CCc2c(F)ccc(O)c2C1.Cl (stereo not drawn) [S(-)-UH-301 hydrochloride], the cell number was 97.9. For Cn1ncnc1COc1nn2c(-c3c(F)cccc3F)nnc2cc1C1CCC1, the cell number was 100. Molecule C=C1C(C)C2C(Cc3ccccc3)NC(=O)C23OC(=O)C=CC(O)CCCC(C)CC=CC3C1O (centres undefined) [Cytochalasin B] has a cell number of 63.7. CC(=O)OC1CC2CCC3C(CCC4(C)C3CC([N+]3(C)CCCCC3)C4OC(C)=O)C2(C)CC1[N+]1(C)CCCCC1.[Br-].[Br-] (centres undefined) [Pancuronium.2Br] gave a cell number of 92. C=CCN1CCC23CCCCC2C1Cc1ccc(O)cc13.O=C(O)C(O)C(O)C(=O)O (centres undefined) [Levallorphan tartrate] showed a cell number of 118. Work on Fc1cc(F)c2c(c1)C1C=CCC1C(c1cccnc1)N2 (centres undefined) yielded a cell number of 52.7. CCC1(O)C(=O)OCc2c1cc1n(c2=O)Cc2cc3ccccc3nc2-1 [(S)-(+)-Camptothecin] showed a cell number of 26.9. Cl.Cl.NNCc1cccc(O)c1 [3-Hydroxybenzylhydrazine dihydrochloride] gave a cell number of 48.9. C=C1C2CC3(C1O)C1CC4C5(C)CCC(O)C4(C1N(CC)C5)C3CC2=O (centres undefined) [Songorine] was tested, and the cell number was 108.
